This note sets out measurements from PubChem BioAssay (NCI).

SMILES strings stand for the structures. The panel holds about 79,000 compounds, 15% with a hit somewhere; the sample as a whole holds those more often. Values without a mark were called inactive. Activity calls are given as the source filed them. Rule as the data show it: active = growth inhibition above about 70%; inactive = the rest.

The nature of assay [1]: NCI Yeast Anticancer Drug Screen. Data for the rad50 strain (AID 155).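 Also: 0% = growth of vehicle-only cultures of the same strain.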 The settings on record: S. cerevisiae rad50 strain growth inhibition; at 50.0 µM; stronger effect = higher value. In a few lines:
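Relative growth inhibition (compound vs vehicle) was measured in yeast with a defined repair-gene alteration.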

A short description of assay [2]: NCI Yeast Anticancer Drug Screen. Data for the mec2-1 strain (AID 157). The settings on record: S. cerevisiae mec2-1 strain, at 50.0 µM, stronger effect = higher value. In a few lines:
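Vehicle-treated cultures served as reference for growth inhibition of compound-exposed mec2-1 yeast.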

Assay [3] in a line: NCI Yeast Anticancer Drug Screen. Data for the sgs1 mgt1 strain (AID 161).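 Also: 0% = growth of cultures given vehicle only.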 The settings on record: S. cerevisiae sgs1 mgt1 strain, at 50.0 µM, stronger effect = higher value. In a few lines: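 Mutant yeast exposed to compound; growth scored against vehicle-only wells.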
Assay [4] is described as follows: NCI Yeast Anticancer Drug Screen. Data for the cln2 rad14 strain (AID 165).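 Also: 0% = growth equal to vehicle treated cultures.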 The following applies: S. cerevisiae cln2 rad14 strain, at 50.0 µM, stronger effect = higher value. In a few lines: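 Each compound was tested on cln2 rad14 yeast. Inhibition of growth was calculated against vehicle-exposed controls.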
The nature of assay [5]: NCI Yeast Anticancer Drug Screen. Data for the bub3 strain (AID 167). The settings on record: S. cerevisiae bub3 mutant strain, at 50.0 µM, stronger effect = higher value. In a few lines: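 Screening used yeast with an engineered genetic alteration affecting cell cycle control. Compound-exposed cultures were compared with vehicle cultures, and reduced growth was taken as inhibition.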

A short description of assay [6]: NCI Yeast Anticancer Drug Screen. Data for the mlh1 rad18 strain (AID 175). The following applies: S. cerevisiae mlh1 rad18 strain growth inhibition; at 50.0 µM; stronger effect = higher value. In a few lines:
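Vehicle-treated cultures served as the reference for growth inhibition in a yeast strain carrying DNA damage repair alterations exposed to each compound.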

For `CC1OC(OC2CCC3(C)C(CCC4C3CC(O)C3(C)C(C5=CC(=O)OC5)CCC43O)C2)CC(O)C1OC1CC(O)C(OC2CC(O)C(OC3OC(CO)C(O)C(O)C3O)C(C)O2)C(C)O1` (stereo not given), the growth inhibition was 16.4% in assay [1]; -7.7% in assay [2]; -0.4% in assay [3]; 4.35% in assay [4]; 10.6% in assay [5]; 20.1% in assay [6].
In the case of `CC1=CC=CNC1(N)Br` (stereo not given), the growth inhibition is 3.7% in assay [1]; 4% in assay [2]; 15.8% in assay [3]; 19.4% in assay [4]; 7.55% in assay [5]; -4.9% in assay [6].
`COc1ccc(/C=N/O)cc1OC`: the growth inhibition in assay [1] was -1.8%; in assay [2], 14.8%; in assay [3], -2.15%; in assay [4], 11.8%; in assay [5] it was 10.9%; in assay [6], 5.95%.
With `Cc1cccc(CCSCCc2cccc(C)[n+]2[O-])[n+]1[O-]`, the growth inhibition was 19.8% in assay [1]; -2.45% in assay [2]; -1.1% in assay [3]; 17.4% in assay [4]; 0.8% in assay [5]; 1.8% in assay [6].
As to `COc1n[n+]([O-])c(OC)cc1[N+](=O)[O-]`, the growth inhibition is 51.7% in assay [1]; 33.6% in assay [2]; 33.9% in assay [3]; 15% in assay [4]; 17.6% in assay [5]; 76.7% (active) in assay [6].
`COc1cc([N+](=O)[O-])ccc1NC(=O)Nc1c(C)n(C)n(-c2ccccc2)c1=O`: the growth inhibition in assay [1] is -17.1%; in assay [2], 1.75%; in assay [3], -8.3%; in assay [4], 92.6% (active); in assay [5], 0.15%; in assay [6] it was 6.25%.
In the case of `CCc1c(C)c(C)c(C)c(C)c1C(C)=O`, the growth inhibition was -5% in assay [1]; -22.4% in assay [2]; -7.35% in assay [3]; 20.1% in assay [4]; 6.4% in assay [5]; -26.6% in assay [6].
`COc1ccc(-n2[nH]nc(C(N)=O)c2=O)cc1`: the growth inhibition is 7.6% in assay [1]; -2.5% in assay [2]; -33.4% in assay [3]; -22.6% in assay [4]; -24.6% in assay [5]; -65% in assay [6].
Turning to `O=[N+]([O-])c1cc2c(c([N+](=O)[O-])c1)Nc1cc(Cl)ccc1O2`, the growth inhibition was 1.6% in assay [1]; 19.8% in assay [2]; 17.6% in assay [3]; 11.8% in assay [4]; 4.4% in assay [5]; 26.9% in assay [6].
In the case of `COc1ccc(C(=O)/C=C/c2ccc(OCCSCCCCCCCCCCSCCOc3ccc(/C=C/C(=O)c4ccc(OC)cc4)cc3)cc2)cc1`, the growth inhibition is -35% in assay [1]; -30.1% in assay [2]; -16.6% in assay [3]; 3.75% in assay [4]; -20.2% in assay [5]; -40.3% in assay [6].
For `CN(CC(N)=O)C(=O)c1cnc2ccccc2c1`, the growth inhibition is 9.65% in assay [1]; 18.6% in assay [2]; -1.05% in assay [3]; 8.05% in assay [4]; 14.1% in assay [5]; 0.4% in assay [6].
On to `[C-]#[N+]N=P(c1ccccc1)(c1ccccc1)c1ccccc1`, for which the growth inhibition in assay [1] was -18%; in assay [2], -20.8%; in assay [3], -27.9%; in assay [4], 3.2%; in assay [5], -8.65%; in assay [6], 5.65%.
Consider `O=C(/C=C/c1ccccc1)CCc1c(O)c2ccccc2oc1=O`, for which the growth inhibition is 9.05% in assay [1]; -5.3% in assay [2]; 0.45% in assay [3]; 31.1% in assay [4]; 1.85% in assay [5]; 28.8% in assay [6].
For the molecule `COc1cc(C(=O)Nc2cccc3ccccc23)c(Br)c(OC)c1OC`, the growth inhibition was 19.3% in assay [1]; 17.3% in assay [2]; 39.5% in assay [3]; 26.9% in assay [4]; 53.5% in assay [5]; 32.7% in assay [6].
For `O=[N+]([O-])c1ccc(CN2CCC(C(=S)Nc3ccccc3)=C2c2ccccc2)cc1`, the growth inhibition was 9.6% in assay [1]; 0.3% in assay [2]; 8.8% in assay [3]; 9.05% in assay [4]; -1.2% in assay [5]; 12.4% in assay [6].
`COc1ccc(OC)c(NCC(=O)Nn2cnc3ccc(S(=O)(=O)Nc4cc(OC)ccc4OC)cc3c2=O)c1`: the growth inhibition was 36.9% in assay [1]; 12.7% in assay [2]; 27.6% in assay [3]; 20.9% in assay [4]; 50.8% in assay [5]; 37.1% in assay [6].
Consider `COc1ccc(Cl)cc1NC(=O)c1cccc(Cl)c1`, for which the growth inhibition was 18.8% in assay [1]; 16.9% in assay [2]; 7.8% in assay [3]; 10.9% in assay [4]; 30.1% in assay [5]; -0.3% in assay [6].
Consider `N#CCNC=O`, for which the growth inhibition in assay [1] was -2.9%; in assay [2], 7.35%; in assay [3], -13.4%; in assay [4], -11.9%; in assay [5], 2.8%; in assay [6] it was -11.5%.
As for `O=C1OI(=O)(O)c2ccccc21` (stereo not given), the growth inhibition in assay [1] was -4.35%; in assay [2] it was -5.95%; in assay [3], -7.5%; in assay [4], -36.6%; in assay [5], 5.2%; in assay [6] it was 2.5%.
In the case of `N#C/C=C\c1ccc(Cl)cc1`, the growth inhibition in assay [1] was 2.6%; in assay [2] it was -4.5%; in assay [3], -30.4%; in assay [4], -10.8%; in assay [5], -11.8%; in assay [6], -3.05%.
Turning to `CC1(C)C2CC(c3ccccc3)C1/C(=C/O)C2=O` (stereo not given), the growth inhibition in assay [1] was -16.9%; in assay [2], -3.2%; in assay [3], 2.8%; in assay [4], 36.8%; in assay [5], -3.85%; in assay [6] it was -2.9%.
In the case of `O=C(O)CSc1nc2c(Cl)c(Cl)c(Cl)cc2[nH]1`, the growth inhibition is -11.7% in assay [1]; -14.1% in assay [2]; 2% in assay [3]; 1.6% in assay [4]; 13.2% in assay [5]; -9.9% in assay [6].
Regarding `O=C1c2cc(CCl)sc2C(=O)c2ccsc21`, the growth inhibition in assay [1] is 88.9% (active); in assay [2], 89.3% (active); in assay [3], 89.5% (active); in assay [4], 89.8% (active); in assay [5], 87.6% (active); in assay [6], 83.2% (active).
Consider `Cc1ccc(C(=O)Oc2ccccc2)cc1`, for which the growth inhibition is -3.35% in assay [1]; -5.1% in assay [2]; -11.7% in assay [3]; -34.2% in assay [4]; -7.2% in assay [5]; -20% in assay [6].
Turning to `CC(=O)Nc1nnnn1C`, the growth inhibition in assay [1] is -3.05%; in assay [2], -2.3%; in assay [3] it was 0.45%; in assay [4] it was -40.1%; in assay [5], -1.9%; in assay [6], -10.9%.
Turning to `Oc1c(Br)cc(CN(Cc2cc(Br)c(O)c(Br)c2)C2CCCCC2)cc1Br`, the growth inhibition in assay [1] was -2.75%; in assay [2], -6.5%; in assay [3], -21.3%; in assay [4], -15.7%; in assay [5] it was -23.1%; in assay [6], 5.4%.
On to `O=C(c1ccccc1)C(c1ccccc1)S(=O)(=O)N1CCCC1` (stereo not given), for which the growth inhibition in assay [1] is -4.65%; in assay [2], 5.65%; in assay [3], 21.6%; in assay [4], -1.4%; in assay [5], 12.7%; in assay [6], 26.9%.
On to `CCOC(=O)C(=O)Nc1c(C)cccc1CC`, for which the growth inhibition is 0.15% in assay [1]; -4.1% in assay [2]; -5.05% in assay [3]; -16.4% in assay [4]; 6.2% in assay [5]; -1.05% in assay [6].
Turning to `Cc1cc(C)nc(C)c1.[Cl-].[Cl-].[Cl-].[Cl-].[Pt+2]`, the growth inhibition in assay [1] is 8.9%; in assay [2] it was 9.25%; in assay [3], -7.5%; in assay [4], 7.4%; in assay [5] it was 2.6%; in assay [6], 7.1%.
Turning to `O/N=C1\CCCC\C1=N/O.O/N=C1\CCCC\C1=N/O.[Pt]`, the growth inhibition in assay [1] was 34.8%; in assay [2], -0.8%; in assay [3], 8.05%; in assay [4], 19.3%; in assay [5], -1.75%; in assay [6] it was 8.05%.
With `CSc1nc(-c2ccccc2)c2c(n1)-c1ccccc1CC2`, the growth inhibition in assay [1] is -4.95%; in assay [2] it was -6.1%; in assay [3], 3.05%; in assay [4], -2.4%; in assay [5], 17.9%; in assay [6] it was -2.35%.
As for `CCOC(=O)C1C/C2=C(/CCCCCCCCCC2)SCCCS1` (stereo not given), the growth inhibition was 4.35% in assay [1]; 5.2% in assay [2]; -9% in assay [3]; 2.15% in assay [4]; -13.7% in assay [5]; -23.7% in assay [6].
Turning to `COc1cc(N=Nc2ccc(S(=O)(=O)O)cc2)ccc1N=Nc1ccc2c(S(=O)(=O)O)cccc2c1O`, the growth inhibition in assay [1] was 15%; in assay [2] it was -8.05%; in assay [3], 14.3%; in assay [4], 11.4%; in assay [5], 5.8%; in assay [6] it was 2.15%.
As to `O=C(O)COc1ccc(/C=C2\SC(=S)NC2=O)cc1`, the growth inhibition in assay [1] is -3.9%; in assay [2] it was -8.3%; in assay [3], 1.6%; in assay [4] it was -36.5%; in assay [5] it was 18.9%; in assay [6], -12.2%.
Turning to `Cc1c(O)c2ccc3ccccc3c2oc1=O`, the growth inhibition in assay [1] is 5.4%; in assay [2], 5.75%; in assay [3] it was -7.05%; in assay [4], -37.4%; in assay [5], -47.4%; in assay [6] it was -6.4%.
Consider `O=S(=O)(O)CCS(=O)(=O)O`, for which the growth inhibition is -15.8% in assay [1]; -19.3% in assay [2]; -3.85% in assay [3]; -51.3% in assay [4]; 1.45% in assay [5]; -45.9% in assay [6].
In the case of `Cc1n(CC(=O)c2ccccc2)nc2sc(N)n[n+]12`, the growth inhibition was -50% in assay [1]; -23.9% in assay [2]; -68% in assay [3]; -18.2% in assay [4]; -14.8% in assay [5]; -20.9% in assay [6].
For the molecule `O=C(NN1C(=O)C(Cl)C1c1ccccc1Cl)c1ccccc1O` (stereo not given), the growth inhibition was -48.1% in assay [1]; -35.9% in assay [2]; -49.1% in assay [3]; -5.55% in assay [4]; -21% in assay [5]; -36% in assay [6].
For the molecule `C[C@@H]1C(=O)CC2(O)[C@@]13C[C@@H](OC(=O)[C@@H]3O)[C@@H](C)[C@@]21COC1=O` (stereo not given in full), the growth inhibition in assay [1] is 13.8%; in assay [2], 14.2%; in assay [3], -20.6%; in assay [4] it was -6.65%; in assay [5], -28.1%; in assay [6], -47.1%.
As to `COc1ccccc1-n1c(O)c(N=Nc2ccccc2)c(=O)n(-c2ccc(C)cc2)c1=S`, the growth inhibition in assay [1] was 38.3%; in assay [2], -8.95%; in assay [3], 66.8%; in assay [4], -10.8%; in assay [5], -2.2%; in assay [6] it was 12.8%.
